Nrf2 block – Nrf2 qHTS screen for inhibitors; 360,000 tested, 2.1% active; A549 ARE-Fluc reporter, luciferase luminescence, 18-24 h; AID 504444, 2011; Potency, µM (top dose mostly 46 µM), inactives show at the highest dose activity change, negative = inhibition, usual class: inhibitors; note: potency is the fitted concentration of half-maximal effect; % is set by controls: 0 for no effect and ±100 for the full control effect; nearly all actives have a fitted effect of over 60% in size
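In this cell-based qHTS, ARE-driven firefly luciferase in A549 cells reports Nrf2 activity; the luminescent signal after BugLite lysis is the measured value, with a prior CellTiter-Fluor read for cell health.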
Nrf2 ARE act – qHTS of Nrf2 Activators | Potency, µM (top dose mostly 46.1 µM), for inactives: at the highest dose activation, most hits filed as activators | 410,000 tested, 0.31% active | AREc32 ARE-luciferase reporter (MCF7-derived line), luminescence, 24 h; note: potency is the fitted concentration of half-maximal effect; % of control where 0% means no effect; nearly all actives have a fitted effect of over 65% in size
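AREc32 cells carrying an ARE-driven firefly luciferase reporter were seeded at 1000 cells/well in OPTI-MEM with 5% FBS, then exposed to compound for 24 hr at 37 deg C. Luminescence was read with Steady-Glo after 30 min at RT.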
miR-21 reporter – qHTS Assay for Modulators of miRNAs and/orActivators of miR-21 | HeLa miR-21 FLuc reporter, luciferase, 48 h | Potency, µM (top dose mostly 38.3 µM), without a hit: top-dose activity change, positive = activation, actives largely listed as activators | 340,000 tested, under 10 active;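 note: % of control where 0% means no effect; miR-21 action dims this reporter so a rising signal means less miR-21 action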
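Luminescence from a firefly luciferase reporter carrying a miR-21 binding site downstream, stably expressed under a CMV promoter in HeLa cells that make miR-21 endogenously, reports miRNA modulation after 48 h compound exposure up to approximately 40uM final.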
GRP78 ERSR act – qHTS for Inducers of the Endoplasmic Reticulum Stress Response (ERSR) in Human Glioma: qHTS | U87-MG GRP78 promoter luciferase reporter, 16 h | Potency, µM, inactives show top-dose activation, hits mostly activators | 420,000 tested, 0.02% active | AID 602332, 2012; note: potency is the fitted concentration of half-maximal effect; series mostly up to about 76 µM; % of control where 0% means no effect; nearly all actives have a fitted effect of over 35% in size
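ERSR induction read as luciferase luminescence (Bright-Glo, 10 min at room temperature) in stably transfected human U87-MG glioma cells exposed to compounds for 16 h, using GRP78 as sensor.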
A549 viability – Nrf2 qHTS screen for inhibitors: counterscreen for cytotoxicity | A549 ARE-Fluc cells, CellTiter-Fluor viability, 18-24 h | Potency, µM (highest dose often 46 µM), for the others: at the highest dose activity change, negative = cytotoxicity, usual class: inhibitors | 390,000 tested, 0.16% active | AID 504648, 2011; note: potency is the fitted concentration of half-maximal effect; % is set by controls: 0 for no effect and ±100 for the full control effect
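Cytotoxicity counterscreen: CellTiter-Fluor fluorescence was measured in A549 ARE_Fluc cells after 18-24 h of compound exposure in a concentration series. The subsequent BugLite luminescent read reports ARE-luciferase activity.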
TSG101-PTAP inh – qHTS Assay for Iinhibitors of HIV-1 Budding by Blocking the Interaction of PTAP/TSG101. AID 493005, 2010. Fluorescence polarization, FITC-PTAP peptide / Tsg101 binding. Potency, µM (series often up to 115 µM), without a hit: at the top dose activity change, negative = inhibition, most hits filed as inhibitors. 340,000 tested, under 10 active; active = well fitted inhibition curve with a large enough effect in the main read-out, with a control signal flat, not every such curve was filed as active; inconclusive = small, poorly fitted or top-dose-only effect, or effect the other way, or a change in a side signal; inactive = no such curve, though single readings can be large or run the other way; note: potency is the fitted concentration of half-maximal effect; % of control where 0% means no effect
Target sequence (Q99816 whole entry, looked up): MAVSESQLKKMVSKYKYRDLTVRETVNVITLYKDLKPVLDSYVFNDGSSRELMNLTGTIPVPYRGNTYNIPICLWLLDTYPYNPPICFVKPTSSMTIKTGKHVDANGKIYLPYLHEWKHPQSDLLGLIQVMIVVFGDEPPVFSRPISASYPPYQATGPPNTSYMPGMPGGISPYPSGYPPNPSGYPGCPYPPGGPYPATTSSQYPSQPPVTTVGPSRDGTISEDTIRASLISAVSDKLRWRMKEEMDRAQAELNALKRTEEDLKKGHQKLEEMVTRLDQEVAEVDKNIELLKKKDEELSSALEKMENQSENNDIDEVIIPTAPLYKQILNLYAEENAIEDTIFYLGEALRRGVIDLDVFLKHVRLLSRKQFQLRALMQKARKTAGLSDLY
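Compounds were pin-transferred onto Tsg101 binding domain (10 uM final) in HEPES pH 7.5 buffer, then FITC-PTAP peptide was added at 50 nM final. After 20 min at RT, polarization reported peptide displacement across a qHTS concentration series.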
Numbers without * were called inactive; ? = inconclusive; / = no result given; [ ] = remark or other dose. The list is not random: actives were taken first. Their share in the collection is about 2.1%. Unless noted, calls come from the whole dose curve; as a rule, active = well fitted curve in the direction sought with a large enough effect; inconclusive = small, poorly fitted or top-dose-only effect, or another doubt; inactive = no such curve, though single readings can be large; an effect the other way counts as inactive or inconclusive.

SMILES	Nrf2 block	Nrf2 ARE act	miR-21 reporter	GRP78 ERSR act	A549 viability	TSG101-PTAP inh
CCCCOC(=O)c1ccc(NS(=O)(=O)c2c(C)nc3scc(C)n3c2=O)cc1	16µM*	6%	21%	-3%	-9%	/
O=c1[nH]nc(Cc2ccc(-c3cccc(Cl)c3)o2)c2ccccc12	21µM*	5%	0%	-6%	-17%	-1%
O=C(NCc1nnc2n1CCN(Cc1cc(F)cc(F)c1)CC2)c1cccc(F)c1	/	/	/	-3%	/	/
COc1ccc(C2Nc3ccccc3C(=O)N2CCCN(C)C)cc1COc1ccc(NC(C)=O)cc1 (configuration not stated)	-4%	/	/	/	1%	/
Cc1c(N2C(=O)/C(=C/c3ccc(N(C)C)cc3)N(C)C2=S)c(=O)n(-c2ccccc2)n1C	-8%	-1%	/	4%	23µM*	30%
Cc1cccc(C(=O)NCC(=O)N2CCN(c3ccc(Cl)cc3)CC2)c1	?	-1%	11%	-6%	-1%	0%
O=C(c1cc2nc(-c3ccccc3)cc(-c3ccccc3)n2n1)N1CCN(C(=O)c2ccco2)CC1	23µM*	2%	5%	-3%	-2%	-3%
NC(N)=NCCC[C@H](NC(=O)CNC(=O)c1ccccc1)C(=O)Nc1cc(C(F)(F)F)ccc1Cl	-13%	/	/	/	-3%	/
O=C(CCS(=O)(=O)c1ccc(Cl)cc1)Nc1nc(-c2cccnc2)cs1	5%	3%	0%	1%	1%	0%
COCC(C)n1c(SCc2ccc(OC)c(F)c2)nc2ccccc2c1=O (configuration not stated)	23µM*	0%	3%	-3%	5%	1%
COC(=O)[C@@H]1CCCN1C(=O)c1c(OC)cc(=O)n2c1CCN(Cc1ccc(C)o1)CC2	/	/	/	1%	/	/
CCC(c1nnnn1C1CCCCC1)N(Cc1ccco1)Cc1cc2ccc(OC)cc2[nH]c1=O (configuration not stated)	23µM*	2%	-6%	-2%	?	-4%
CCOc1ccccc1-c1nnc2n1N=C(c1ccccc1OC)CS2	-16%	/	/	/	5%	/
Cc1c(F)cccc1Cn1cnc2c(cnn2C(C)(C)C)c1=O	/	/	/	-1%	/	/
Cc1cc(-c2ccnc(-n3ncc(C(=O)NCC4COCCO4)c3C3CC3)n2)c(C)s1 (configuration not stated)	/	/	/	6%	/	/
O=C(N/N=C/c1cc([N+](=O)[O-])ccc1O)c1cccc2cc[nH]c12	23µM*	-1%	19%	?	?	-1%
CCOC(=O)c1sc2nc(CSc3ccccc3)nc(N3CCC(C(N)=O)CC3)c2c1C	21µM*	0%	4%	-13%	4%	3%
CC(C)(C)c1ccc(C2CC2C(=O)N/N=C\c2ccc[nH]2)cc1 (configuration not stated)	1.6µM*	0%[9.22 µM]	?	1%	5.8µM*	-4%
Fc1ccc2cc(-c3ccsc3)ncc2c1	?	8.9µM*	/	6%	1%	-4%
COc1ccc(-c2nnc(COc3ccc4ccccc4c3)o2)cc1OC	23µM*	4%	-14%	-1%	/	0%
CN(C)c1ccc(C=O)c(Cl)c1	/	/	/	-1%	/	/
O=C(CCCCCCCCC#CI)Oc1ccccc1	/	/	/	0%	/	/
Cc1ccnc(NC(=S)N2CCN(c3cccc(C(F)(F)F)c3)CC2)c1	23µM*	12%	19%	16%	?	1%
